# Experimental data published in PubChem BioAssay (Tox21).
# Records with an inconclusive call do not appear. A number with no mark means an inactive call. The source made the active and inactive calls. Calls follow the shape of the full dose curve.
# Target: 5-hydroxytryptamine receptor 2A (Homo sapiens) (UniProt P28223)
# Test: 5-hydroxytryptamine receptor 2A (HTR2A) small molecule agonists, cell-based qHTS assay (AID 1963587); also: nearly all actives have a fitted effect of over 30% in size
# Settings: HTR2A-CHO cells, calcium flux fluorescence, agonist mode; series mostly up to 76.8 µM; activation: at the top concentration
# Summary of the method: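 Kinetic calcium-flux fluorescence (2 min, 1 sec intervals) after compound addition in agonist mode. HTR2A-CHO cells were cultured 18 h, then dye-loaded 1 h at 37 C.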
# % is scaled to controls: 0 for no effect and ±100 for the full control effect.
# Chain of 5-hydroxytryptamine receptor 2A (Homo sapiens) (P28223 whole entry, looked up): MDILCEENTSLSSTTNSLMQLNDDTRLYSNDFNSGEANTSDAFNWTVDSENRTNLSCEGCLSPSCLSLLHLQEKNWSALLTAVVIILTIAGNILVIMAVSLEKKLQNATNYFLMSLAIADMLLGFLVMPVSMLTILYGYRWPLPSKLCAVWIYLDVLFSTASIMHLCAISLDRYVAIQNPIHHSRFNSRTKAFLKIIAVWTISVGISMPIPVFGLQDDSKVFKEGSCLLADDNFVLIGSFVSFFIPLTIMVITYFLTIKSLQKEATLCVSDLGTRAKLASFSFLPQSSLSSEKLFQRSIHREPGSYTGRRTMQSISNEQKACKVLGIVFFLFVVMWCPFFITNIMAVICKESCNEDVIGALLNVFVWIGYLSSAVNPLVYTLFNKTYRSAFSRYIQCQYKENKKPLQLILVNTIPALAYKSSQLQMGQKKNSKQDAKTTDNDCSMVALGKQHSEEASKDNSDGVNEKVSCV
SMILES,activation,Potency
CC(C)COC(=O)c1ccc(N)cc1,2.47% [at 35.6 µM],
CCCc1cc(C(N)=S)ccn1,-9.24% [at 35.6 µM],
CCCCCCCCCCCCCCO,,inactive
CCO/C([O-])=N/c1c[n+](N2CCOCC2)no1,-1.8% [at 35.6 µM],
CSc1cnccn1,12.3%,
CCCCCCCOC(C)=O,-0.954%,
CCc1cnc(C(=O)O)c(C(=O)O)c1,0.484%,
NS(=O)(=O)c1ccc(NC(=O)CCC(=O)O)cc1,0.207% [at 35.6 µM],
COc1ccc(C(=O)CC(=O)c2ccc(C(C)(C)C)cc2)cc1,,inactive
CCO[Si](OCC)(OCC)c1ccccc1,-1.95%,
CCC1COC(=O)O1 (stereo unspecified),0.658%,
CC(C)(C)c1ccc(CCC=O)cc1,-5.19%,
FC(F)(F)c1cccc(Cl)c1,2.66%,
Nc1ccc(NCCO)c([N+](=O)[O-])c1,1.31%,
IC(I)I,8.71%,
Cc1cccc(Cl)c1,-0.658%,
CC1=CCC(C(C)C)=CC1,-0.593%,
CC1(C)C(C=C(Cl)Cl)C1C(=O)OCc1cccc(Oc2ccccc2)c1 (stereo unspecified),,inactive
CCCOCCOCCOCCO,-4.21%,
N=C(N)c1ccc2cc(OC(=O)c3ccc(N=C(N)N)cc3)ccc2c1,-7% [at 35.6 µM],
O=[N+]([O-])c1ccc(F)cc1F,-0.0541%,
CC(=O)N(c1onc(C)c1C)S(=O)(=O)c1ccc(N)cc1,0.0341% [at 35.6 µM],
OC[C@H]1O[C@@H](O[C@H]2[C@H](O)[C@@H](O)[C@H](O)O[C@@H]2CO)[C@H](O)[C@@H](O)[C@H]1O,0.702%,
c1ccc2c(c1)CCC2,-1.34%,
CN(C)c1ccc(/C=C/c2ccc([N+](=O)[O-])cc2)cc1,13.3% [at 7.02 µM],
NCCC(O)(P(=O)(O)O)P(=O)(O)O,3.41% [at 35.6 µM],
